Source: PubChem BioAssay (National Center for Advancing Translational Sciences (NCATS))
In the library only some 8.1% were active in any assay of this set; here they are far more common.
SW480 rereplic: induces DNA re-replication in SW480 colon adenocarcinoma cells. SW480 DNA re-replication, Hoechst DNA content imaging, 48 h. Potency, µM (top dose mostly 46.1 µM), for the others: at the highest dose re-replication activation, actives largely listed as activators. actives 1.8% (n = 340,000). AID 624297; also: % of control where 0% means no effect; nearly all actives have a fitted effect of over 55% in size
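Hoechst fluorescence of nuclei (405 nm excitation, 500-530 nm emission) measured by plate-scanning imager after 48 hr compound exposure at 37 C; re-replication scored as increased number of nuclei with elevated intensity.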
ELG1 repair inh: inhibitors of ELG1-dependent DNA repair in HEK293T cells. actives 2.3% (n = 330,000). AID 504467. HEK293T ELG1-luciferase reporter, luminescence, 16 h; DNA damage induced by 5-fluorouridine. Potency, µM (highest dose often 46.1 µM), for inactives: top-dose activity change, negative = inhibition, usual class: inhibitors; also: % is scaled to controls: 0 for no effect and ±100 for the full control effect; nearly all actives have a fitted effect of over 55% in size
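Quantitative HTS, concentration-response format. 2,000 cells/well co-treated with 5-fluorouridine and compound, 16 hr in 5% CO2 at 37 °C; ONE-Glo luminescence read after 30 min.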
KB-V1 cytotox: KB-V1 MDR subline cytotoxicity; Potency, µM (titrated, usually from 46.1 µM), hits mostly cytotoxic; KB-V1 MDR cells viability, CellTiter-Glo, 72 h; AID 1347076; actives 3.4% (n = 400,000); also: % is scaled to controls: 0 for no effect and ±100 for the full control effect; nearly all actives have a fitted effect of over 60% in size
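KB-V1, DMEM (no phenol red) + 10% FBS; cpd pin-transferred, titration series; 72 h, 37 degrees C; CellTiter-Glo, luminescence. Data normalized, curve-fit.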
MCF10A rereplic: DNA re-replication induction in MCF 10a cells; MCF 10A DNA re-replication, Hoechst nuclear intensity, 48 h; Potency, µM (highest dose often 46.1 µM), inactives show at the top dose activity, positive = re-replication, most hits filed as activators; actives 2.9% (n = 350,000); also: % of control where 0% means no effect; nearly all actives have a fitted effect of over 50% in size
KB-3-1 cytotox: KB-3-1 parental cell cytotoxicity. KB-3-1 viability, CellTiter-Glo ATP luminescence, 72 h. Potency, µM (titrated, usually from 46.1 µM), actives largely listed as cytotoxic. actives 1.4% (n = 400,000). AID 1347075; also: % is scaled to controls: 0 for no effect and ±100 for the full control effect; nearly all actives have a fitted effect of over 60% in size
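Parental KB-3-1 viability, qHTS format: 72 h compound exposure, 37 °C; CellTiter-Glo; media-only wells and DMSO plates as controls; concentration-effect fits on corrected data.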
* marks the source's active call; other numbers are inactive results; i = inactive; ? = inconclusive; / = not tested or not shown; [ ] = remark or other dose. Calls follow the shape of the dose curve; as a rule, active = well fitted curve in the direction sought with a large enough effect; inconclusive = small, poorly fitted or top-dose-only effect, or another doubt; inactive = no such curve, though single readings can be large; an effect the other way counts as inactive or inconclusive. Potency is read from the fitted curve at half-maximal effect.

SMILES | SW480 rereplic | ELG1 repair inh | KB-V1 cytotox | MCF10A rereplic | KB-3-1 cytotox
COC(=O)C(C(C)=O)C1=C/C(=N\S(=O)(=O)c2ccc(C)cc2)c2ccccc2C1=O (stereo unspecified) | ? | -4% | i | ? | i
CCc1nnc(NC(=O)c2sc3nc4c(cc3c2N)CCCCC4)s1 | 8.2µM* | ? | i | 16µM* | ?
CCCC(=O)NC(c1ccc(C)cc1)c1ccc2cccnc2c1O (stereo unspecified) | ? | ? | 3.7µM* | 21µM* | ?
O=C(Nc1ccccc1C(=O)NC1CCCC1)NC1CCCC1 | -13% | 13% | i | 254%[0.0737 µM] | i
CC(=O)OC1COC(n2c(O)c(N=NC(N)=S)c3ccccc32)C(OC(C)=O)C1OC(C)=O (stereo unspecified) | ? | -4% | ? | 0.65µM* | i
CCCOc1cccc(C(=O)Nc2ccc(CN3CCOCC3)cc2)c1 | 28% | -2% | i | 21µM* | i
Nc1c(C(=O)NCC2CCCO2)c2nc3ccccc3nc2n1/N=C/c1ccncc1 (stereo unspecified) | -3% | / | i | 25% | i
O=C(Nc1cccc(Br)c1)c1ccc(CN2CCc3ccccc3C2)cc1 | 18µM* | ? | ? | 26µM* | ?
CC(=NNC(=O)c1cc(C)nc2ccccc12)c1ccc(N2CCOCC2)cc1 | 1% | -8% | i | 11% | i
CCn1cc2nc(SCc3cccc(C(F)(F)F)c3)n(Cc3ccc(OC)cc3)c(=O)c2n1 | / | / | 18µM* | / | i
O=C(O)c1ccccc1-c1ccccc1C(=O)Nc1ccccc1 | -7% | 5% | i | 1% | i
Cc1occc1-c1nnc(SCC(=O)N2CCN(c3ccccc3)CC2)n1C | -4% | ? | i | 1% | i
Cc1cccc(NC(=O)c2cc(NC(=O)c3ccco3)ccc2N2CCCCC2)c1 | 16% | 19% | i | 12µM* | i
CCc1ccccc1NC(=O)CN(C)Cc1nc(N)nc(Nc2ccccc2C)n1 | 6% | -4% | 3.3µM* | 4% | i
CC1=C(C(=O)OC(C)C)C(c2cccc([N+](=O)[O-])c2)C(C(=O)OC2CN(C(c3ccccc3)c3ccccc3)C2)=C(N)N1 (stereo unspecified) | ? | / | / | 21µM* | /
COc1cccc(-c2cnc3c(NC=O)cc(-c4cc(OC)c(OC)c(OC)c4)cn23)c1 | / | / | ? | / | i
Cc1ccc(-n2[nH]c(C)c(/C=N/NC(=O)c3ccc(O)cc3O)c2=O)cc1 | 8.2µM* | -1% | i | 2% | i
C=CCN1CC(c2nc3ccccc3n2Cc2ccccc2)CC1=O (stereo unspecified) | -2% | 13% | 12µM* | 11% | i
COc1ccc(CN2CCN(Cc3ccc(Br)cc3)CC2)c(OC)c1OC | -11% | -12% | i | ? | i
Cc1[nH]n(-c2ccccc2)c(=O)c1/C=N/NC(=O)c1cccc(F)c1 | ? | ? | ? | 13% | ?
COc1cc2ccccc2cc1C(=O)NNC(=O)c1ccccc1O | / | 26µM* | / | / | /
Cc1nnc(SCC(=O)N(C)Cc2ccccc2)[nH]c1=O | 2% | -1% | i | 4% | i
O=C(Nc1ccccc1)/C(=C/c1ccc2c(c1)OCO2)NC(=O)c1ccco1 | -3% | 3% | ? | -5% | i
CCc1nn(CC(=O)NCc2ccc(OC)cc2OC)c(=O)c2cc3c(OC)cccc3n12 | / | / | i | / | i
Cc1nc(N2CCCCC2)sc1C(=O)c1ccc(SCCO)c([N+](=O)[O-])c1 | 29% | 18µM* | 15µM* | ? | i
SMILES | SW480 rereplic | ELG1 repair inh | KB-V1 cytotox | MCF10A rereplic | KB-3-1 cytotox
O=C(c1cnc2ccc3ccccc3c2c1)c1cc(F)ccc1O | 3.7µM* | 18% | 3.7µM* | ? | ?
O=C(COC(=O)/C=C/c1ccco1)NCc1ccccc1 | -7% | -16% | i | 2% | i
CCN(CC)C(=O)[C@H]1CC(CC(=O)NCCc2ccccn2)C(=O)N2CCc3c([nH]c4ccccc34)[C@]12C (stereo partly specified) | 0% | 5% | i | 4% | i
CCC(C)C(=O)Nc1ccc(S(=O)(=O)N2CCCC2)cc1 (stereo unspecified) | ? | -12% | i | ? | i
O=C(CN1C(=O)C2C3CCC(C3)C2C1=O)OCC(=O)c1cccc([N+](=O)[O-])c1 (stereo unspecified) | -2% | 20% | i | -3% | i
O=S(=O)(c1ccccc1F)N1CCN(CCc2ccccc2)CC1 | -2% | ? | ? | ? | i
CC(=O)N1CCc2c(sc3c2c(=O)n(-c2ccccc2C)c(=O)n3Cc2cccc(F)c2)C1 | / | / | i | / | i
CCCCC(CC)CNC(=O)Cc1ccc(-n2c(=O)[nH]c3ccccc3c2=O)cc1 (stereo unspecified) | / | / | i | / | i
CCC(=O)N1CCN(c2ccc(NC(=O)c3ccc([N+](=O)[O-])o3)cc2)CC1 | 0% | -16% | ? | 11% | ?
COc1cnc(-c2ccccn2)nc1Oc1c(C)cccc1C | ? | ? | ? | ? | i
Cc1ccc(NC(=S)Nc2ccc(Cl)c(Cl)c2)c(OC(F)F)c1 | -2% | ? | 18µM* | ? | ?
CCCCN(C(=O)c1ccc2c(c1)OCO2)c1ccccc1 | -41% | -1% | ? | 6% | i
CCOc1ccc(CCNc2ncnc3onc(C)c23)cc1OCC | / | / | i | / | 2.6µM*
Cc1ccc(NC(NC(=O)OCCn2c([N+](=O)[O-])cnc2C)C(Cl)(Cl)Cl)cc1 (stereo unspecified) | / | 8% | / | / | /
CN(C)S(=O)(=O)c1ccc(-c2csc(N/N=C/c3ccco3)n2)cc1 | -10% | ? | ? | ? | ?
COc1ccc(C(=O)C[C@@H]2OC[C@H](C(C)C)N2S(=O)(=O)c2ccc(C)cc2)cc1OC | / | / | 21µM* | / | i
COc1ccc(Cc2c3cc(OC)c(OC)cc3cc[n+]2C)cc1OC | -5% | 6% | i | 1% | i
Nc1c(C(O)(C(F)(F)F)C(F)(F)F)cc(C(O)(C(F)(F)F)C(F)(F)F)c2ccccc12 | 28% | ? | i | 18µM* | i
Cc1cccc(COCC(Cc2ccccc2)N2CCN(C(=O)c3cc(Cl)cc(Cl)c3)CCC2=O)c1 (stereo unspecified) | 18µM* | ? | i | 23µM* | ?
CC1CSC(N(C(=O)c2ccc(S(C)(=O)=O)cc2)c2ccc(Cl)cc2)=N1 (stereo unspecified) | 3% | 0% | i | 110% | i
CN1CCN(c2oc(-c3cccs3)nc2S(=O)(=O)c2ccccc2)CC1 | 0% | 3% | 13µM* | -7% | i
O=C(Nc1cccc2c1CCCC2)c1cc([N+](=O)[O-])ccc1Cl | -3%[9.22 µM] | ? | ? | ? | 23µM*
CC(C)(C)CC(=O)NC(=S)NCCc1ccccc1 | 10µM* | -10% | i | ? | i
